According to the supplement of paper PMC8728848:
The sample as a whole holds a higher share of the strongest signals than the screen did.

Assays:
Experiment in all cases: glycan array binding signal (z-score within array); higher = stronger binding
Conditions in all cases: glycan notation: IUPAC condensed, linker removed
[1] = molecular target: Neu5Ac(a2-3)GalNAc(b1-4)GlcNAc
Procedure, shortened: (§1)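 The binding signal is a Z-score computed within each array. Data were drawn from 3228 arrays in the Consortium for Functional Glycomics database, restricted to those with a known protein sequence. Scores were averaged over arrays of the same protein sequence at different concentrations or buffers, and over linkers, and negative values can be taken as non-binding.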

[2] = molecular target: Neu5Ac(a2-6)Gal(b1-4)GlcNAc
Procedure, shortened: as §1

[3] = molecular target: Neu5Ac(a2-6)Gal(b1-4)GlcNAc(b1-2)Man(a1-3)Man(b1-4)GlcNAc(b1-4)GlcNAc
Procedure, shortened: as §1

[4] = molecular target: Neu5Ac(a2-6)Gal(b1-4)GlcNAc(b1-2)Man(a1-3)[Man(a1-6)]Man(b1-4)GlcNAc(b1-4)GlcNAc
Procedure, shortened: as §1

[5] = molecular target: Neu5Ac(a2-6)Gal(b1-4)GlcNAc(b1-2)Man(a1-6)[Man(a1-3)]Man(b1-4)GlcNAc(b1-4)GlcNAc
Procedure, shortened: as §1

[6] = molecular target: Neu5Ac(a2-8)Neu5Ac
Procedure, shortened: as §1

[7] = molecular target: Neu5Ac(a2-8)Neu5Ac(a2-8)Neu5Ac(a2-3)[GalNAc(b1-4)]Gal(b1-4)Glc
Procedure, shortened: as §1

[8] = molecular target: Neu5Ac(a2-8)Neu5Ac(a2-8)Neu5Ac(a2-8)Neu5Ac(a2-3)[GalNAc(b1-4)]Gal(b1-4)Glc
Procedure, shortened: as §1

[9] = molecular target: Fuc(a1-2)Gal(b1-3)[Fuc(a1-4)]GlcNAc
Procedure, shortened: as §1

[10] = molecular target: Fuc(a1-2)Gal(b1-4)[Fuc(a1-3)]GlcNAc(b1-2)Man(a1-3)[Fuc(a1-2)Gal(b1-4)[Fuc(a1-3)]GlcNAc(b1-2)Man(a1-6)]Man(b1-4)GlcNAc(b1-4)GlcNAc
Procedure, shortened: as §1

[11] = molecular target: Fuc(a1-2)[GalNAc(a1-3)]Gal(b1-4)GlcNAc(b1-2)Man(a1-3)[Fuc(a1-2)[GalNAc(a1-3)]Gal(b1-4)GlcNAc(b1-2)Man(a1-6)]Man(b1-4)GlcNAc(b1-4)GlcNAc
Procedure, shortened: as §1

[12] = molecular target: Fuc(a1-3)[Gal(b1-4)]GlcNAc
Procedure, shortened: as §1

[13] = molecular target: Fuc(a1-3)[Gal(b1-4)]GlcNAc(b1-4)Gal(b1-4)[Fuc(a1-3)]GlcNAc
Procedure, shortened: as §1

[14] = molecular target: Gal(b1-3)[Fuc(a1-4)]GlcNAc(b1-2)Man(a1-3)[Gal(b1-3)[Fuc(a1-4)]GlcNAc(b1-2)Man(a1-6)]Man(b1-4)GlcNAc(b1-4)GlcNAc
Procedure, shortened: as §1

[15] = molecular target: Gal(b1-4)GlcNAc(b1-2)Man(a1-3)[GlcNAc(b1-2)Man(a1-6)]Man(b1-4)GlcNAc(b1-4)GlcNAc
Procedure, shortened: as §1

[16] = molecular target: Gal(b1-4)GlcNAc(b1-3)GalNAc
Procedure, shortened: as §1

[17] = molecular target: Gal(b1-4)GlcNAc(b1-3)[GlcNAc(b1-6)]Gal(b1-4)GlcNAc
Procedure, shortened: as §1

[18] = molecular target: Gal3S(b1-3)[Fuc(a1-4)]GlcNAc
Procedure, shortened: as §1

[19] = molecular target: Gal3S(b1-4)[Fuc(a1-3)]Glc6S
Procedure, shortened: as §1

[20] = molecular target: GalNAc(a1-3)Gal
Procedure, shortened: as §1

[21] = molecular target: GalNAc(b1-3)Gal(a1-6)Gal(b1-4)Glc
Procedure, shortened: as §1

[22] = molecular target: Glc(b1-6)Glc
Procedure, shortened: as §1

[23] = molecular target: GlcNAc(a1-4)Gal(b1-4)GlcNAc(b1-3)Gal(b1-4)GlcNAc(b1-3)Gal(b1-4)GlcNAc
Procedure, shortened: as §1

[24] = molecular target: GlcNAc(a1-4)Gal(b1-4)GlcNAc(b1-3)Gal(b1-4)[Fuc(a1-3)]GlcNAc(b1-3)Gal(b1-4)[Fuc(a1-3)]GlcNAc
Procedure, shortened: as §1

[25] = molecular target: GlcNAc(b1-2)Gal(b1-3)GalNAc
Procedure, shortened: as §1

[26] = molecular target: GlcNAc(b1-2)Man(a1-3)[GlcNAc(b1-2)Man(a1-6)]Man(b1-4)GlcNAc(b1-4)[Fuc(a1-6)]GlcNAc
Procedure, shortened: as §1

[27] = molecular target: GlcNAc(b1-3)Gal
Procedure, shortened: as §1

[28] = molecular target: GlcNAc(b1-3)Gal(b1-3)GalNAc
Procedure, shortened: as §1

[29] = molecular target: Neu5Ac(a2-3)Gal(b1-3)[Neu5Ac(a2-6)]GalNAc
Procedure, shortened: as §1

[30] = molecular target: Neu5Ac(a2-3)Gal(b1-4)GlcNAc(b1-3)Gal(b1-4)[Fuc(a1-3)]GlcNAc
Procedure, shortened: as §1

[31] = molecular target: Neu5Ac(a2-3)Gal(b1-4)[Fuc(a1-3)]GlcNAc(b1-3)GalNAc
Procedure, shortened: as §1

[32] = molecular target: Neu5Ac(a2-3)Gal(b1-4)[Fuc(a1-3)]GlcNAc(b1-6)[Gal(b1-3)]GalNAc
Procedure, shortened: as §1

[33] = molecular target: Neu5Ac(a2-3)Gal6S(b1-4)GlcNAc
Procedure, shortened: as §1

[34] = molecular target: Neu5Ac(a2-6)Gal(b1-4)GlcNAc(b1-2)Man(a1-3)[GlcNAc(b1-2)Man(b1-4)GlcNAc(b1-2)Man(a1-6)]Man(b1-4)GlcNAc(b1-4)GlcNAc
Procedure, shortened: as §1

[35] = molecular target: Neu5Ac(a2-6)GlcNAc(b1-4)GlcNAc(b1-4)GlcNAc
Procedure, shortened: as §1

[36] = molecular target: Neu5Ac9Ac(a2-3)Gal(b1-4)GlcNAc
Procedure, shortened: as §1

[37] = molecular target: Neu5Gc(a2-3)Gal(b1-4)GlcNAc
Procedure, shortened: as §1

Row | Binder | glycan array binding signal (z-score) [1] | glycan array binding signal (z-score) [2] | glycan array binding signal (z-score) [3] | glycan array binding signal (z-score) [4] | glycan array binding signal (z-score) [5] | glycan array binding signal (z-score) [6] | glycan array binding signal (z-score) [7] | glycan array binding signal (z-score) [8] | glycan array binding signal (z-score) [9] | glycan array binding signal (z-score) [10] | glycan array binding signal (z-score) [11] | glycan array binding signal (z-score) [12] | glycan array binding signal (z-score) [13] | glycan array binding signal (z-score) [14] | glycan array binding signal (z-score) [15] | glycan array binding signal (z-score) [16] | glycan array binding signal (z-score) [17] | glycan array binding signal (z-score) [18] | glycan array binding signal (z-score) [19] | glycan array binding signal (z-score) [20] | glycan array binding signal (z-score) [21] | glycan array binding signal (z-score) [22] | glycan array binding signal (z-score) [23] | glycan array binding signal (z-score) [24] | glycan array binding signal (z-score) [25] | glycan array binding signal (z-score) [26] | glycan array binding signal (z-score) [27] | glycan array binding signal (z-score) [28] | glycan array binding signal (z-score) [29] | glycan array binding signal (z-score) [30] | glycan array binding signal (z-score) [31] | glycan array binding signal (z-score) [32] | glycan array binding signal (z-score) [33] | glycan array binding signal (z-score) [34] | glycan array binding signal (z-score) [35] | glycan array binding signal (z-score) [36] | glycan array binding signal (z-score) [37]
1 | cupB6 (Pseudomonas aeruginosa), Q02SP7 (protein) MSMRLFPGRVSLRRRPGAQARQALVLGLCCLTGGQAWALNEVALNCSFGNGKGLPWRVVNELTSGTAKGTVLFARPVSLFLSYKPQASQEAHELVLGGNWSGVGYPGPYGTVASDVKGIGYRISVDAQDGVKRVIPVDNQPHALDKRVTSFSGSTTSDYLQELVLTVDPGELPAGDLKVTSVSGSATLNLWAVDRLKGEASIGSVLAVPADNYPTGVCRKPYSLIGPASIAIGGGPPPPPIPKKCKVEVGREINVKLGSVALKNFPRVNDTSTERSFDISLSECAALAKPEIAFRDKYVSAQQADPTILSLKSGGAAGFGIVVKNGLDQQRIRFDGTPYPMRRVGDSADLPLSAAYIRIGAEGELKAGVADGAAEFTFTFP | -0.177 | -0.15 | 0.058 | 0.325 | 0.107 | -0.002 | -0.074 | -0.043 | – | – | – | – | – | – | – | – | – | – | – | – | – | – | – | – | – | – | – | – | – | – | – | – | – | – | – | – | –
2 | BSR4 (Toxoplasma gondii), Q95NL6 (protein) MVMMGSMQQRRGGLRSNARQLLAVCMSGVVFFSSGQAVADNLLEGLLHRTLQQQVEVTSRLTVAGSDAKCDFFTPATQDSPPVSGSLTLSKGRMTATFECSATQALSISTIPTNIEQNVCDPKKTTNGTVCQFGANGSAGTEVTLKDLLETDRIVNWKVNEQREESNKSQKWSLELHNEDLPLTDKAFVVGCQATSAARGTESGKTAACKLTVNVEARASSLAENNVVTCAYGKGSNPNPVEVEMSTEKNTLTINCGSDGSLQPTTYAEEYCVADSKDVNRCSTTRFVEIFPKFLKSWWVTETQKRTSATLTIPQTDLPEADQQFLVGCVPKKTAPEDPKKDKESGTETGAPTSCTVLVTVKAASSASHASPTVQILAAASSAAA | – | – | – | – | – | – | – | – | 0.187 | 1.41 | -0.071 | 0.23 | 1.44 | 1.39 | -0.349 | 0.454 | 0.261 | 5.04 | 0.993 | -0.538 | -0.617 | -0.765 | -0.25 | 1.8 | 0.324 | 7.79 | -0.636 | 1.23 | 0.026 | 0.289 | 3.61 | 1.73 | -0.227 | -0.667 | -0.434 | 0.407 | -0.102
